Compounds with a hit are over-represented: about 3.2% of the library has one in this group of screens.
Rce1 inh = blocks yeast Ras-converting enzyme; AID 2563; hit rate 0.27% among 290,000; calls only; yeast membranes, quenched prenylated peptide cleavage fluorescence;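 active means fall in fluorescence gain of 50% or more versus controls, with final raw signal at or below 3038400; inconclusive means same 50% fall but final raw signal above 3038400; inactive means fall in fluorescence gain under 50%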
TMEM16A act = mouse TMEM16A channel activation, primary screen; HEK293 TMEM16A/YFP-H148Q/I152L, iodide quench fluorescence; stronger effect = lower value; B-score at 10 µM; hit rate 0.3% among 340,000; AID 623877;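 active means fluorescence-ratio B-score plate-corrected deviation score at least 3 library SD below zero, with starting fluorescence score within 5 deviations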;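 further: channel opened by trigger with iodide after compound preincubation; score built on the fluorescence ratio of max minus min over baseline; more negative score means more quench and so TMEM16A activation or potentiation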
Kir21 inh = blocks the mouse Kir2.1 inward-rectifier potassium channel; P35561; HEK293-Kir2.1, FluxOR thallium flux fluorescence; stronger effect = lower value; B-score at 10 µM; hit rate 0.85% among 310,000;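 active means fluorescence ratio B-score at or below minus 3 SD of library scores, with starting-brightness B-score within 2 SD, cut at about -4.2 in these data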;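 further: channel flux triggered by added potassium and thallium sulfate stimulus; B-score of peak minus minimum fluorescence over baseline after thallium stimulus; more negative B-score means stronger Kir2.1 block with less thallium influx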
CHT block = inhibits the human high affinity choline transporter | CHT-expressing cells, membrane potential dye, choline response; stronger effect = lower value | B-score at 10 µM | hit rate 0.86% among 310,000 | AID 488975;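 active means B-score over 3 SD under the library average, and starting fluorescence ratio not unusually high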;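 further: choline stimulus applied at its EC90 after an EC20 pre-addition; B-score computed on integrated fluorescence ratio after choline addition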
Target sequence (Q9GZV3 whole entry, looked up): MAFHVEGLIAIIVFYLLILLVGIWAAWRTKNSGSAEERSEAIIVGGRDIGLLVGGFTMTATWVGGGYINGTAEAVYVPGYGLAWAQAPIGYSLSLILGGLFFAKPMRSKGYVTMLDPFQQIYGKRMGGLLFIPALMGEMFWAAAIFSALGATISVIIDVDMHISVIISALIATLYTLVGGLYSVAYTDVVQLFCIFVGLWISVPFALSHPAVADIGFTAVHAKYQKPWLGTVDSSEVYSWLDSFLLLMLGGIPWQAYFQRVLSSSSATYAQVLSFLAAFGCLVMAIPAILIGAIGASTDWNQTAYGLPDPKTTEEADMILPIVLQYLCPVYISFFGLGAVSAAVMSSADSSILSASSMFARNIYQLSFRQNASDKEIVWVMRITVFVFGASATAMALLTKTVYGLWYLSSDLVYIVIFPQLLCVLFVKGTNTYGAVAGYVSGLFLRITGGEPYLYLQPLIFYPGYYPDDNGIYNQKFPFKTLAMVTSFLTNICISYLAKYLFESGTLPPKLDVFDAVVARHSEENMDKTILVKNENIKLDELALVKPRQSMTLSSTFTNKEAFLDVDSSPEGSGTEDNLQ
ANO1 block = blocks the mouse calcium-activated chloride channel TMEM16A; HEK293 TMEM16A/YFP iodide influx fluorescence, ionomycin; hit rate 1.2% among 310,000; AID 588511; Q8BHY3; normalized B-score (activity score, 25-100; higher = stronger inhibition) at 10 µM;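 active means ratio plate-corrected score three or more library SD toward inhibition, starting fluorescence score within five deviations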;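 further: score derived from kinetic fluorescence span divided by baseline fluorescence per well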
CHT allo act = allosterically activates the human high affinity choline transporter; Q9GZV3; CHT-expressing cells, membrane potential dye, choline EC20; stronger effect = higher value; LV-AA mutant CHT in HEK293 cells; B-score at 10 µM; hit rate 0.49% among 310,000;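 active means initial fluorescence not abnormally high and integrated response B-score, plate-corrected, over 3 SD above library mean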
CHT inh conf = human CHT inhibition, confirmatory screen; shares compounds with CHT block; CHT-expressing cells, choline membrane potential dye; LV-to-AA substituted CHT, HEK293 cells; CHT activity remaining % of control (stronger effect = lower value), % at 10 µM; hit rate 70% among 2,400;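 active means choline transporter activity left, mean of duplicates at 10 µM, below buffer-only control mean minus 3 SD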;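 further: depolarization triggered by choline at its EC90 following an EC20 pre-addition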
HEK293 CHT ctr = activity in parental HEK293 cells lacking CHT; shares compounds with CHT block; membrane potential dye, choline response; active = decrease or increase beyond buffer ±3SD; membrane potential ratio readout (active if shifted either direction beyond buffer ±3SD; no single direction) at 10 µM; hit rate 4% among 2,400;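 further: parental cells lack the transporter so any hit is non-specific; ratio is peak minus trough fluorescence over baseline after EC90 choline challenge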
Each line names hits and unclear results; the compound was inactive in the other large screens (follow-up assays come after a bar, where shown).

c1ccc(CCCCN2C(Nc3ccccc3)=NC[C@@H]2Cc2ccccc2)cc1	CHT block -7.52 (no result: Rce1 inh, Kir21 inh) | CHT inh conf 32.2% | HEK293 CHT ctr inactive
COc1cc(/C=C2\C(=N)N3N=C(S(C)(=O)=O)SC3=NC2=O)cc(OC)c1OCCOc1ccc(C)cc1	none
COc1ccc([N+](=O)[O-])c(S(=O)(=O)c2ccccc2)n1	CHT block -5.3 | CHT inh conf 43.8% | HEK293 CHT ctr inactive
O=C1CNC(=S)N1CCc1ccc(Cl)cc1	none
CCOC(=O)Cn1c(COc2ccccc2OC)[n+](C)c2ccccc21	none
Cc1nc(S(=O)(=O)Nc2ccccc2C(=O)NCC2CC2)cn1C	none
CC(C)(C)c1cc(C(=O)N/N=C/c2ccc(F)cc2)n(-c2ccccc2)n1	CHT block -5.13 | CHT inh conf 68.4% | HEK293 CHT ctr inactive
Fc1ccc(-c2nnc(SCc3ncc(-c4ccccc4)o3)n2CC2CCCO2)cc1 (configuration not stated)	CHT block -5.93 | CHT inh conf inactive | HEK293 CHT ctr inactive
CN(C)CCNC(=O)c1ccccc1	none
CSc1nc(N)nc2c1ncn2CC(=O)N[C@H](CO)Cc1c[nH]c2ccccc12	none (no result: Rce1 inh, Kir21 inh, CHT block, ANO1 block, CHT allo act)
CCc1cc(C(=O)Nc2ncccc2O)sc1C	none
COc1cccc(NC(=O)CCNS(=O)(=O)c2ccc3c(c2)CC(C)N3C(=O)C2CC2)c1 (configuration not stated)	CHT block -5.19 | CHT inh conf inactive | HEK293 CHT ctr inactive
CCOc1ccccc1NS(=O)(=O)c1cn(C)nc1C	none
CCOc1ccc2nc(Cl)c(CN(C(C)=O)C3CCCCC3)cc2c1	CHT block -5.55 | CHT inh conf inactive | HEK293 CHT ctr inactive
Cc1occc1C(=O)N/N=C/c1sc(N2CCOCC2)nc1-c1ccccc1	CHT block -9.1 | CHT inh conf inactive | HEK293 CHT ctr inactive
CSc1nnc(SCC#N)s1	none
CC(NCC(O)COc1ccccc1)C1COc2ccccc2O1 (configuration not stated)	none
CC1(c2ccc3c(c2)OCCCO3)NC(=O)N(CC(=O)NCCc2ccccc2)C1=O (configuration not stated)	none (no result: Rce1 inh, Kir21 inh, CHT block, ANO1 block, CHT allo act)
Cc1oc2ccc(OCc3ccc(Cl)cc3)cc2c1C(=O)O	CHT block -5.12 | CHT inh conf inactive | HEK293 CHT ctr inactive
Cc1n[nH]c(C)c1CCCCOc1ccccc1[N+](=O)[O-]	CHT block -5.5 | CHT inh conf 52.0% | HEK293 CHT ctr inactive
Oc1c(Br)cc(Br)cc1C=Nc1ccc2[nH]ncc2c1	CHT block -5.56 | CHT inh conf 65.4% | HEK293 CHT ctr inactive
COc1cccc(OCc2cc(C(=O)NCCN3CCCCC3CO)no2)c1 (configuration not stated)	none
Cc1cc(C)n2nc(CNS(=O)(=O)c3ccc(C)c(C)c3)nc2n1	CHT block -6.9 | CHT inh conf inactive | HEK293 CHT ctr inactive
O=C(O)c1cccc(Nc2nc(Nc3ccccc3)nc(N3CCCC3)n2)c1	none (no result: Rce1 inh)
COc1ccc(OC)c(/C=C2\SC(=S)N(NS(=O)(=O)c3ccccc3)C2=O)c1	CHT block -6.26 | CHT inh conf 56.9% | HEK293 CHT ctr inactive
Cn1c(=O)[nH]c2nnc(-c3ccc(Cl)c(Cl)c3)nc2c1=O	CHT block -5 | CHT inh conf 34% | HEK293 CHT ctr inactive
COc1ccc(C(=O)Nc2cc(C)on2)cc1S(=O)(=O)N1CC(c2ccccc2)CC1=O (configuration not stated)	none
COc1cccc(NC(=S)N(Cc2ccc(C(=O)O)cc2)Cc2ccc(OC)c(OC)c2)c1	CHT block -6.4 | CHT inh conf 51% | HEK293 CHT ctr inactive
Cc1ccc(NC(=O)CN2C(=O)NC3(CCc4ccccc43)C2=O)cc1Cl (configuration not stated)	CHT block -10.5 | CHT inh conf 33.5% | HEK293 CHT ctr inactive
Cc1ccc(-c2csc(NC(=O)c3ccccc3Cl)c2C(=O)O)cc1	CHT block -5.85 | CHT inh conf 66.1% | HEK293 CHT ctr inactive
Cc1ccc(-n2cc(CN3CCN(Cc4nccn4C)CC3)c(-c3ccc(F)cc3)n2)cc1	CHT block -6.4 | CHT inh conf 28.7% | HEK293 CHT ctr inactive
Cc1cc(C(=O)OCC(=O)Nc2cccc(S(=O)(=O)N(C)C)c2)c(C)o1	none
C=CCNc1ncnc2c1ncn2C1OC(CO)C(O)C1O (configuration not stated)	CHT block -6.01 | CHT inh conf 40.8% | HEK293 CHT ctr inactive
CC(CCc1ccccc1)NC(=O)C1CCC1 (configuration not stated)	none
CC1CCN(C(=O)CCCOc2cc(=O)n(C)c3ccccc23)CC1	CHT block -5.94 | CHT inh conf 68.6% | HEK293 CHT ctr inactive
CC(C)(C)OC(=O)COc1cc(O)c2c(=O)cc(-c3ccccc3)oc2c1	none
C=CCNC(=O)/C(=C\c1ccc([N+](=O)[O-])cc1)NC(C)=O	CHT block -7.59 | CHT inh conf inactive | HEK293 CHT ctr inactive
Cc1ccc(S(=O)(=O)NNC(=O)c2ccoc2C)cc1	none
O=C(COc1ccc(Cl)cc1)Nc1cc2c3c(c1)CC(=O)N3CCC2	none
CC1CCCC(NC(=O)CCNC(=O)c2ccc(Br)cc2)C1C (configuration not stated)	CHT block -5.09 | CHT inh conf inactive | HEK293 CHT ctr inactive
CN(CC(=O)Nc1ncn[nH]1)S(=O)(=O)c1ccc(Br)cc1	none
CC(C)(C)NC(=O)c1ccc(COc2ccccc2Br)o1	CHT block -6.26 | CHT inh conf inactive | HEK293 CHT ctr inactive
CCCC1(c2ccsc2)NC(=O)NC1=O (configuration not stated)	none (no result: Rce1 inh, Kir21 inh, CHT block, ANO1 block, CHT allo act)
CCc1nnc(NC(=O)c2nc(S(=O)(=O)Cc3ccc(C)cc3)ncc2Cl)s1	CHT block -8.3 | CHT inh conf 31.9% | HEK293 CHT ctr inactive
CCn1c(SCC(=O)Nc2ccccc2C(=O)OC)nnc1-c1ccoc1C	CHT block -5.63 | CHT inh conf inactive | HEK293 CHT ctr inactive
Cc1ccc2[nH]c(C(=O)O)c(NC(=O)[C@@H]3C[C@@H]3c3ccccc3)c2c1	CHT block -5.03 | CHT inh conf inactive | HEK293 CHT ctr inactive

Screening data: PubChem BioAssay, several laboratories
